According to PubChem BioAssay (NCATS):
Where “and” joins values, the source holds several entries; their conditions need not be identical. Identical values can stand only once. Inconclusive results are not listed. A structure can be active in one record and inactive in another. Calls of active or inactive are those of the source. Unless noted, calls come from the whole dose curve.

What was measured:
[1] = qHTS for Inhibitors of the Functional Ribonucleoprotein Complex (vRNP) of Lassa (LASV) Arenavirus: LASV Primary Screen - GLuc reporter signal (AID 1347082; calls by dose curve; tested in HEK293 reporter line; note: % is set by controls: 0 for no effect and ±100 for the full control effect; nearly all actives have a fitted effect of over 60% in size)
[2] = qHTS for Inhibitors of the Functional Ribonucleoprotein Complex (vRNP) of Lassa (LASV) Arenavirus: Viability assay - alamar blue signal for LASV Primary Screen (AID 1347083; calls by dose curve; tested in HEK293 reporter line; note: % is set by controls: 0 for no effect and ±100 for the full control effect; nearly all actives have a fitted effect of over 80% in size)
[3] = qHTS for Inhibitors of the Functional Ribonucleoprotein Complex (vRNP) of Lymphocytic Choriomeningitis Arenaviruses (LCMV): Viability assay - alamar blue signal for LCMV Primary Screen (AID 1347085; calls by dose curve; tested in HEK293 reporter line; note: % is set by controls: 0 for no effect and ±100 for the full control effect; nearly all actives have a fitted effect of over 80% in size)
[4] = biological target: Nucleoprotein (Lymphocytic choriomeningitis virus (strain Armstrong)) (UniProt P09992); assay: qHTS for Inhibitors of the Functional Ribonucleoprotein Complex (vRNP) of Lymphocytic Choriomeningitis Arenaviruses (LCMV): LCMV Primary Screen - GLuc reporter signal (AID 1347086); note: % is set by controls: 0 for no effect and ±100 for the full control effect; nearly all actives have a fitted effect of over 70% in size
[5] = system: Zika virus NS2B-NS3 protease; assay: Primary screen GU AMC qHTS for Zika virus inhibitors (AID 1347154; active = well fitted curve in the direction sought with a large enough effect; an effect the other way counts as inactive or inconclusive;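 note: 0% = no-inhibitor control and -100% = no-enzyme control; nearly all actives have a fitted effect of over 70% in size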)
Method in brief: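 Fluorogenic AMC-substrate cleavage by noncovalent NS2B-NS3 protease complex (25 nM, pH 8.0 Tris buffer with Tween 20) followed for 15 minutes at room temperature (~20% conversion). Percent inhibition from ex340/em450 signal change, fitted by 4-parameter Hill equation.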

[6] = Primary qHTS for small molecule stabilizers of the endoplasmic reticulum resident proteome: Secreted ER Calcium Modulated Protein (SERCaMP) assay (AID 1508630; active = well fitted curve in the direction sought with a large enough effect; an effect the other way counts as inactive or inconclusive; note: % is set by controls: 0 for no effect and ±100 for the full control effect)
Method in brief: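 GLuc-SERCaMP-expressing SH-SY5Y cells, pretreated 16 h with compound, are challenged with thapsigargin to empty ER calcium stores; after 4 h, coelenterazine is added directly to the medium and luminescence is imaged.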

[7] = biological target: Luciferin 4-monooxygenase (Photinus pyralis) (UniProt P08659); assay: Biochemical firefly luciferase enzyme assay for NPC (AID 624030; active = well fitted curve in the direction sought with a large enough effect; an effect the other way counts as inactive or inconclusive;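 note: purified P. pyralis luciferase at 10 nM with luciferin and ATP substrate; 0% = DMSO and -100% = full luciferase inhibition by PTC124 control; nearly all actives have a fitted effect of over 70% in size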)
Method in brief: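 Direct inhibition of firefly luciferase enzyme (10 nM final, 50 mM Tris Acetate) assessed by luminescence within 5 minutes. Percent activity scaled between DMSO and PTC124 positive control, with concentration-effect curves classified by fit quality and response.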

[8] = Primary qHTS for inhibitors of SARS-S pseudo-typed particle cell entry (AID 1479145); note: nearly all actives have a fitted effect of over 45% in size
[9] = Primary qHTS for Huh7 cytotoxicity: counterscreen for inhibitors of MERS-S pseudotyped particle cell entry (AID 1479147); settings: outcome: dose series up to 57.1 µM unless noted; for activity change, negative = cytotoxicity: % is set by controls: 0 for no effect and ±100 for the full control effect
[10] = Primary qHTS for inhibitors of MERS-S pseudo-typed particle cell entry (AID 1479149); note: nearly all actives have a fitted effect of over 60% in size; for activity change, negative = inhibition: % is set by controls: 0 for no effect and ±100 for the full control effect
[11] = Primary qHTS for Vero E6 cytotoxicity: counterscreen for inhibitors of SARS-S pseudo-typed particle cell entry (AID 1479150); settings: outcome: dose series up to 57.1 µM unless noted
[12] = Cytotoxicity counterscreen for inhibitors of SARS-CoV-2 cell entry (AID 1645845); note: nearly all actives have a fitted effect of over 50% in size; note: potency is the fitted concentration of half-maximal effect
Method in brief: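 48 h compound treatment (after 1 h preincubation), HEK293-ACE2 cells, 37 C/5% CO2; ATP luminescence endpoint; normalized to cell wells and media blanks.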

[13] = biological target: Peroxisome proliferator-activated receptor delta (Homo sapiens) (UniProt Q03181); assay: qHTS assay for small molecule agonists of peroxisome proliferator-activated receptor delta signaling (AID 588534);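 note: 0% = DMSO basal wells and 100% = positive control agonist at 10 µM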
Method in brief: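 Cell-based beta-lactamase reporter assay run in agonist mode: cells seeded and incubated 5 hrs at 37 C, compounds added and incubated 18 hrs at 37 C. CCF4 dye fluorescence read after 2 hrs at RT; EC50 and efficacy from Hill fits.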

[14] = Primary qHTS to identify inhibitors of SARS-CoV-2 cell entry (AID 1645846); settings: activity change, negative = inhibition: at 57.1 µM (top of the series) unless noted; note: nearly all actives have a fitted effect of over 45% in size
Method in brief: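 Inhibition of spike-mediated entry was scored in human ACE2-transfected Expi293F cells. Particles were MLV-pseudotyped with Wuhan-Hu-1 S carrying a 19-aa C-terminal deletion; signal was luciferase after two days, scaled between spike PP and fusion-protein-free PP.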

[15] = KB-8-5-11 P-gp reporter qHTS against the NCATS DSHEA and TCM libraries (AID 1919977; active = well fitted curve in the direction sought with a large enough effect; an effect the other way counts as inactive or inconclusive; note: 0% is about no effect)
Method in brief: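 KB-8-5-11, 500 cells/well, DMEM/10% FBS without colchicine; 4 h attach; cpd titrations, 72 h, 37C/5% CO2; CellTiter-Glo, 30 min RT, luminescence.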

[16] = biological target: Endonuclease 4 (Escherichia coli (strain K12)) (UniProt P0A6C1); assay: Counterscreen for APE1 Inhibitors: qHTS Validation Assay for Inhibitors of Endonuclease IV (AID 1708; active = well fitted curve in the direction sought with a large enough effect; an effect the other way counts as inactive or inconclusive; note: % is set by controls: 0 for no effect and ±100 for the full control effect)
Method in brief: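 Enzymatic AP-site incision assay using a double-stranded THF substrate labelled with TAMRA and BHQ-2; released fluorescence signals activity. Enzyme 2 nM, substrate 50 nM, 15 min compound preincubation.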

[17] = Validation screen for inhibitors of Lassa infection (AID 463096); note: potency is the fitted concentration of half-maximal effect
[18] = biological target: Alpha-galactosidase (Coffea arabica) (UniProt Q42656); assay: Counterscreen for Glucocerebrosidase Inhibitors: qHTS Assay for Coffee Bean alpha-Galactosidase at pH 5.9 (AID 998; active = well fitted curve in the direction sought with a large enough effect; an effect the other way counts as inactive or inconclusive;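 note: plate controls were uninhibited enzyme for no effect and no-enzyme basal signal for full effect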)
Method in brief: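 Compounds were titrated from 0.7 nM to 77 uM against green coffee bean alpha-galactosidase (2 nM) using 80 uM fluorogenic 4-methylumbelliferyl substrate. After 20 min at room temperature, reactions were stopped at pH 10 and read by fluorescence.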

[19] = Inducers of the Endoplasmic Reticulum Stress Response (ERSR) in human glioma: Validation (AID 504836; active = well fitted curve in the direction sought with a large enough effect; an effect the other way counts as inactive or inconclusive; note: 0% is about no effect)
Method in brief: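 ERSR induction read as luciferase luminescence (Bright-Glo, 10 min at room temperature) in stably transfected human U87-MG glioma cells exposed to compounds for 16 h, using GRP78 as sensor.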

[20] = Confirmatory qHTS to identify inhibitors of SARS-CoV-2 cell entry (AID 1645844); note: potency is the fitted concentration of half-maximal effect; nearly all actives have a fitted effect of over 45% in size
Method in brief: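 Luminescence from a luciferase reporter, read 48 hr after pseudotyped-particle addition, gives entry signal, normalised to spike-bearing PP wells and bald PP lacking fusion protein wells. Cells are Expi293F stably expressing human ACE2, compound-pretreated 1 hr.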

[21] = VSVG counterscreen qHTS to identify inhibitors of SARS-CoV-2 cell entry (AID 1645847); note: potency is the fitted concentration of half-maximal effect; nearly all actives have a fitted effect of over 65% in size
Method in brief: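 Luminescence from a luciferase reporter, normalised to bald particle and VSV-G pseudotyped particle wells, is the read-out. Cells are HEK293 expressing human ACE2, exposed to compound 1 h before a 48 h particle infection at 37 °C.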

Nucleoprotein (Lymphocytic choriomeningitis virus (strain Armstrong)), sequence (P09992 whole entry, looked up): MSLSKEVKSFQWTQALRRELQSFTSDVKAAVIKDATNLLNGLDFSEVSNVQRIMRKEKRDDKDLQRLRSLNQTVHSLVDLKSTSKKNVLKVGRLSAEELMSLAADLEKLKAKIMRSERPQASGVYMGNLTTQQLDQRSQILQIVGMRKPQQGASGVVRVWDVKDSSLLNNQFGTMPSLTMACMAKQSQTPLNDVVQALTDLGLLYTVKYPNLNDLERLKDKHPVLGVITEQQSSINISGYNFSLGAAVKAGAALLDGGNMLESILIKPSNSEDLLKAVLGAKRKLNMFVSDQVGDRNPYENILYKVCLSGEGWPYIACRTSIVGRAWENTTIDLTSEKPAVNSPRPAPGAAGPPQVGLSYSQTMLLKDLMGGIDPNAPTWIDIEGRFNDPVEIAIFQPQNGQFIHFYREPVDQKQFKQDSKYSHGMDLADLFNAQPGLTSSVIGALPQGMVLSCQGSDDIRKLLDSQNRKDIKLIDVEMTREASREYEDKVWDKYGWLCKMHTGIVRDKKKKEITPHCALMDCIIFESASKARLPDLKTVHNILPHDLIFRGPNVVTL
Peroxisome proliferator-activated receptor delta (Homo sapiens), sequence (Q03181 whole entry, looked up): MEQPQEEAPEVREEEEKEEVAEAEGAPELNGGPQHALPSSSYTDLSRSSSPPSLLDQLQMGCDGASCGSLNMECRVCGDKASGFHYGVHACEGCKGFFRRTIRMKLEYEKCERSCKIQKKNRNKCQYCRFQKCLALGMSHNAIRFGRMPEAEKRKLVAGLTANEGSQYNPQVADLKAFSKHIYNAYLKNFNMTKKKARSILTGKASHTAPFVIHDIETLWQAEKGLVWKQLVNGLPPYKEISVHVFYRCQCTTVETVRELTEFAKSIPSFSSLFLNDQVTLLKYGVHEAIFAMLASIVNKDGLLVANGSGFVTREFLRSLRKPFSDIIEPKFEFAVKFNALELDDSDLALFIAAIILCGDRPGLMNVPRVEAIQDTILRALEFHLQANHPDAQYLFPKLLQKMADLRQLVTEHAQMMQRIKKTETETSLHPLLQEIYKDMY
Luciferin 4-monooxygenase (Photinus pyralis), sequence (P08659 whole entry, looked up): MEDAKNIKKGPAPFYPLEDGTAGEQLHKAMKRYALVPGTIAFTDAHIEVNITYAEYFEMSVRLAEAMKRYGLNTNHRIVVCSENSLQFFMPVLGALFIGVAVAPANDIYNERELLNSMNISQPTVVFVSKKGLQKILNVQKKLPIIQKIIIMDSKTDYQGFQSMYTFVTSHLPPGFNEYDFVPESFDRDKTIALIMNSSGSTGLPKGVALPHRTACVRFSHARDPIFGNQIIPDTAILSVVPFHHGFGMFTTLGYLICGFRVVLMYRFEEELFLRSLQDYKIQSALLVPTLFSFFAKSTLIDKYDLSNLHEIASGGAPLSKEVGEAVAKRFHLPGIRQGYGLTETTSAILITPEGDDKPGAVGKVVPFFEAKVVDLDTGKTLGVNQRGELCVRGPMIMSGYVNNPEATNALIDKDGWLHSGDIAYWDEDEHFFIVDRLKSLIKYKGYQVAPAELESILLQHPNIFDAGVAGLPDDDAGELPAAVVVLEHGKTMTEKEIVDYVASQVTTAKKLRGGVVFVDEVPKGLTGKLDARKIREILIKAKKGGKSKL
Alpha-galactosidase (Coffea arabica), sequence (Q42656 whole entry, looked up): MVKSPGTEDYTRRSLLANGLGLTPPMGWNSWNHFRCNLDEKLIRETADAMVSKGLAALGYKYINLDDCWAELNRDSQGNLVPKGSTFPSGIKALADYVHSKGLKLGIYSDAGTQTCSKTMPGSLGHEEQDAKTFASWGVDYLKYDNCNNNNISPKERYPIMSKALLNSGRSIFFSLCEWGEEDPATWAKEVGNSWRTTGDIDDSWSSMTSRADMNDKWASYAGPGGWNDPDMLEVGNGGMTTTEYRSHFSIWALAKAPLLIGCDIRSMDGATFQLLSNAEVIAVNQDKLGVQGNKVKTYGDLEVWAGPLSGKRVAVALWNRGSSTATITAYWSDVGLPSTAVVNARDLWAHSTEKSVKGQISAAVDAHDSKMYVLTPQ

CC1=C(O)C(=O)[C@@H]2O[C@@H]2C1=O
inactive: Potency [1] | Potency [2] | Potency [3] | Potency [4] | Potency [5] | Potency [6]

Nc1ncnc2c1ncn2[C@@H]1O[C@H](COP(=O)(O)OP(=O)(O)OP(=O)(O)O)[C@@H](O)[C@H]1O
inactive: Potency [7] | Potency [1] | Potency [2] | Potency [3] | Potency [4] | outcome [8] inactive [at 0.573 µM] | activity change, negative = cytotoxicity [9] -18.7% [at 0.573 µM] | activity change, negative = inhibition [10] -11.5% [at 0.573 µM] | activity change, negative = cytotoxicity [11] -8.27% [at 0.573 µM] | activity change, negative = cytotoxicity [12] -13.7% [at 0.702 µM]

CCCCCCCCCC(=O)O
inactive: Potency [13] | Potency [1] | Potency [2] | Potency [3] | Potency [4] | Potency [8] | outcome [9] | Potency [10] | outcome [11] | Potency [12] | Potency [14] | outcome [15]

COc1ccc(-n2nc(C(N)=O)c3c2C(=O)N(c2ccc(N4CCCCC4=O)cc2)CC3)cc1
inactive: Potency [1] | Potency [2] | Potency [3] | Potency [4] | outcome [9] | Potency [10] | outcome [11] | Potency [12] | Potency [14]

CN[C@H](CC(C)C)C(=O)N[C@H]1C(=O)N[C@@H](CC(N)=O)C(=O)N[C@H]2C(=O)N[C@H]3C(=O)N[C@H](C(=O)N[C@H](C(=O)O)c4cc(O)cc(O)c4-c4cc3ccc4O)[C@H](O)c3ccc(c(Cl)c3)Oc3cc2cc(c3O[C@@H]2O[C@H](CO)[C@@H](O)[C@H](O)[C@H]2O[C@H]2C[C@](C)(N)[C@H](O)[C@H](C)O2)Oc2ccc(cc2Cl)[C@H]1O
inactive: outcome [16] | Potency [17] | Potency [1] | Potency [2] | Potency [3] | Potency [4] | Potency [8] | outcome [9] inactive [at 26.4 µM] | Potency [10] | outcome [11] | Potency [12]

CC(CC=O)CCCC(C)(C)O (stereo unspecified)
inactive: Potency [1] | Potency [2] | Potency [3] | Potency [4] | Potency [8] | outcome [9] | Potency [10] | outcome [11] | Potency [12]
-11.7%: activity change, negative = inhibition [14]

COc1ccc(/C=C/C(=O)Nc2ccccc2C(=O)O)cc1OC
active: Potency [17] 2820 nM | Potency [20] 429 nM | Potency [21] 857 nM
17.8 µM (active) and inactive: Potency [12]
-78.6% and -67.4%: activity change, negative = inhibition [14]
inactive: outcome [18] | outcome [19] | Potency [1] | Potency [2] | Potency [3] | Potency [4] | outcome [9] | Potency [10] | outcome [11]

N[C@@H](CC(=O)N1CCn2c(nnc2C(F)(F)F)C1)Cc1cc(F)c(F)cc1F
inactive: Potency [1] | Potency [2] | Potency [3] | Potency [4] | outcome [9] | Potency [10] | outcome [11] | Potency [12]
-27.8%: activity change, negative = inhibition [14]
